These results are taken from PubChem BioAssay (NCATS).

Structures are written as SMILES. Results filed as inconclusive are left out. A call without a number means that no potency is given here. Values without a mark were called inactive. The source made the active and inactive calls. Calls follow the shape of the dose curve; as a rule, active = well fitted cell-killing curve with a large enough effect; inconclusive = small, poorly fitted or top-dose-only effect, or effect the other way; inactive = flat fitted curve, though single readings scatter.

The test system of the first assay is C33A. In words: Primary qHTS to identify gynecologic anti-cancer compounds using libraries of approved drugs and bioactive compounds (AID 1345084). Also: nearly all actives have a fitted effect of over 55% in size. To be noted: Gynecologic cancer cell panel viability, ATPlite luminescence, 48 h; series mostly up to 57.5 µM. The gist of the method: (§1)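 Cytotoxicity screen measuring ATP content by luciferase luminescence. Each compound is applied at five concentrations for 48 h at 37 C with 5% CO2.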
A general note: Quantitative high-throughput screening tests each substance at several concentrations.
On to `O=C1c2ccc(Nc3ccc(F)cc3F)cc2CCc2ccc(OCC(O)CO)cc21` (stereo not drawn), for which the Potency entry was “inactive”. Regarding `O=S(=O)(c1ccccc1)N(CC(F)(F)F)c1ccc(C(O)(C(F)(F)F)C(F)(F)F)cc1`, the Potency entry is “inactive”. For `CCC(C)CNCC(=O)N1CCc2sccc2C1COc1cccc(C)c1` (stereo not drawn), the Potency entry was “inactive”.

For `COc1cc(C(C)C)c(Oc2cnc(N)nc2N)cc1I`, the Potency result is “inactive”. Consider `Cc1cc(C)cc(-c2cnc3cc(Cl)c(-c4cccc(O)c4)cc3c2OCCCN)c1`, for which the Potency result was “inactive”. For the compound `C=CC(C)(O)CC/C=C(\C)C(=O)OC1C(O)C(CO)OC(OC(=O)C23CCC(C)(C)CC2C2=CCC4C5(C)CCC(OC6OC(COC7OCC(OC(C)=O)C(O)C7OC7OC(COC(C)=O)C(O)C(O)C7OC(C)=O)C(O)C(O)C6OC6OCC(O)C(O)C6O)C(C)(C)C5CCC4(C)C2(C)C(O)C3O)C1OC1OCC(OC2OCC(O)C(OC3OCC(O)C(O)C3O)C2O)C(O)C1O` (stereo not drawn), the activity change, negative = cytotoxicity was -0.479% [at 6.55 µM]. On to `CCc1cccc(CC)c1-n1c(C=C(C)C)c(C(=O)N2CCNCC2)cc(-c2nc(-c3ccc(C(F)(F)F)cc3)cs2)c1=O`, for which the Potency entry was “inactive”. `Cc1nc(Nc2ccc(F)cc2)nc(N2CCc3ccccc3C2C)c1C` (stereo not drawn): the Potency result was “inactive”. Same read-out and setting: for `CCCn1ncc(CN2CCCC(C(=O)c3cccc(OC(C)C)c3)C2)c1C` (stereo not drawn) the value was “inactive”. Still for that read-out and setting: for `Cc1ccc(N2CCN(CCC3NC(=O)c4ccccc43)CC2)cc1C` (stereo not drawn) the value was “inactive”.

As for `COc1ccc(S(=O)(=O)Nc2c(C)cc(C)cc2C)cc1`, the Potency entry is “inactive”.

Turning to `O=C(NS(=O)(=O)c1ccc(Br)s1)c1ccc(Cl)cc1Cl`, the Potency result was “inactive”.

In the case of `CC1(C)CC[C@]2(C(=O)O)CC[C@]3(C)C(=CCC4[C@@]5(C)C[C@@H](O)[C@H](O)[C@@](C)(CO)C5CC[C@]43C)[C@@H]2[C@@H]1O` (stereo partly drawn), the Potency result was “inactive”. On the same count and under the same terms, for `COc1cc2c(cc1-c1c(C)noc1C)ncc1[nH]c(=O)n(C(C)c3ccccn3)c12` (stereo not drawn) the value was “inactive”; for `CC1(C)CCC(C)(C)c2cc(C#Cc3ccc(C(=O)O)cc3)ccc21`, “inactive”; for `Cc1nc2c(C(F)(F)F)cccc2nc1-c1ccc(-c2cccc(S(C)(=O)=O)c2)cc1`, “inactive”. The same measure, in the same setting: for `CC(C)C[C@@H](C(=O)N[C@@H](Cc1ccc(OCc2ccccc2)cc1)C(=O)NC(C)(C)C)N(C)Cc1ccc(C(C)(C)C)cc1` the value was “inactive”; for `CC1=C(C(=O)OC2CCCCC2)C(c2ccc([N+](=O)[O-])cc2)C2=C(CC(C)(C)CC2=O)N1` (stereo not drawn), “inactive”. Consider `C[C@@H]1O[C@@H](O[C@H]2[C@H](OC(=O)[C@]34CCC(C)(C)C[C@H]3C3=CCC5[C@@]6(C)C[C@H](O)[C@H](O[C@@H]7O[C@H](C(=O)O)[C@@H](O)[C@H](O)[C@H]7O)[C@@](C)(CO)C6[C@H](O)C[C@@]5(C)[C@]3(C)C[C@H]4O)O[C@@H](CO)[C@@H]2O)[C@H](O)[C@H](O)[C@H]1O[C@@H]1OC[C@@H](O)[C@H](O[C@H]2OC[C@](O)(CO)[C@H]2O)[C@H]1O` (stereo partly drawn), for which the activity change, negative = cytotoxicity is -18.2% [at 6.55 µM].

For the next assay, the system named is CAOV3. Described as above. To be noted: Gynecologic cancer cell panel viability, ATPlite luminescence, 48 h; series mostly up to 57.5 µM. The gist of the method: as §1
On the technique in general: Cellular ATP, detected with luciferase, serves as a proxy for viable cell number.
In the case of `O=C(NCCCCN1CCN(c2cccc(Cl)c2Cl)CC1)c1cc2ccccc2s1`, the Potency result is “inactive”. Take `C/C=C/[C@@H]1C=C[C@@H]2C[C@H](C)CC[C@H]2[C@]1(C)/C(O)=C1/C(=O)[C@@H](CO)N(C)C1=O`: the Potency result was “inactive”.

In the case of `CNc1nc(NCc2ccc(NS(C)(=O)=O)cc2Cl)cc(-c2ccccn2)n1`, the Potency result was “inactive”. Take `N#CC(CCCN1CCN(/N=C/c2cccnc2)CC1)(c1ccccc1)c1ccccc1`: the Potency entry is “inactive”. As to `CCc1cc2c(cc1CC)CC(NCC(O)c1ccc(O)c3[nH]c(=O)ccc13)C2` (stereo not drawn), the Potency entry was “inactive”. On the same count and under the same terms, for `CC(=O)OC1C(OC(=O)c2ccccc2)C2C(=C(C)CCC2(C)C)C23CCC(C)(C2)C(=O)CC13` (stereo not drawn) the value was “inactive”. The same measure, in the same setting: for `COC(=O)c1cc(Br)cnc1N1CCC(NC2CCCCC2)C(O)C1` (stereo not drawn) the value was “inactive”; for `Cc1ccc(C2(C(=O)N3CCC(n4nc(-c5ccccc5)oc4=O)CC3)CC2)cc1`, “inactive”; for `Cc1c(C2=CCN(C(=O)N(C)C(C)C)CC2)nnn1-c1cccnc1F`, “inactive”. The same measure, in the same setting: in the case of `NC(N)=NC(=O)c1cnn(-c2cccc3ncccc23)c1C1CC1` it was “inactive”; in that of `CC1(C)OC[C@H](NC(=O)Nc2ccc(Br)cc2Br)[C@H](c2ccccc2)O1`, “inactive”. Turning to `O=C(Nc1ccccc1)c1ccc(Nc2nnc(-c3ccc(O)cc3)c3ccccc23)cc1`, the Potency result is “inactive”. On the same count and under the same terms, in the case of `CCCc1ccc(OCC(=O)N(Cc2nc(-c3cccnc3)no2)C(C)C)cc1` it was “inactive”; in that of `C/C(=C/C=C\C=C\Cc1cnco1)[C@@H](O)C(C)(C)C(N)=O`, “inactive”. Still for that read-out and setting: in the case of `CCC(C)CNCC(=O)N1CCC2SC=CC2C1COc1cccc(C)c1` (stereo not drawn) it was “inactive”. For the compound `CNC(=O)c1cc(Oc2ccc(NC(=O)c3cccc(C(F)(F)F)c3)cc2)ccn1`, the Potency result is “inactive”.

Take `CC(F)(F)CN1CCOc2c(nn(-c3ccccc3Cl)c2-c2ccc(Cl)cc2)C1=O`: the Potency entry was “inactive”. The same measure, in the same setting: for `COc1cc(CN(CCN)C(=O)c2cccs2)ccc1OCc1ccccc1` the value was “inactive”. Regarding `CO[C@H]1[C@@H](O)[C@H](O[C@H]2CC[C@@]3(C)C(CCC4C3CC[C@]35COC6(COC(=O)C6)C3CCC45O)C2)O[C@@H](C)[C@@H]1OC1OC(CO)C(OC2OC(CO)C(O)C(O)C2O)C(O)C1O` (stereo partly drawn), the activity change, negative = cytotoxicity was -7.69% [at 11.6 µM]. On to `O=C1c2ccc(Nc3ccc(F)cc3F)cc2CCc2ccc(OCC(O)CO)cc21` (stereo not drawn), for which the Potency entry is “inactive”.

For the compound `O=S(=O)(c1ccccc1)N(CC(F)(F)F)c1ccc(C(O)(C(F)(F)F)C(F)(F)F)cc1`, the Potency entry was “inactive”. For the compound `CCC(C)CNCC(=O)N1CCc2sccc2C1COc1cccc(C)c1` (stereo not drawn), the Potency result is “inactive”.

Turning to `COc1cc(C(C)C)c(Oc2cnc(N)nc2N)cc1I`, the Potency result is “inactive”. Turning to `C=CC(C)(O)CC/C=C(\C)C(=O)OC1C(O)C(CO)OC(OC(=O)C23CCC(C)(C)CC2C2=CCC4C5(C)CCC(OC6OC(COC7OCC(OC(C)=O)C(O)C7OC7OC(COC(C)=O)C(O)C(O)C7OC(C)=O)C(O)C(O)C6OC6OCC(O)C(O)C6O)C(C)(C)C5CCC4(C)C2(C)C(O)C3O)C1OC1OCC(OC2OCC(O)C(OC3OCC(O)C(O)C3O)C2O)C(O)C1O` (stereo not drawn), the activity change, negative = cytotoxicity is -0.149% [at 6.55 µM]. Take `CCc1cccc(CC)c1-n1c(C=C(C)C)c(C(=O)N2CCNCC2)cc(-c2nc(-c3ccc(C(F)(F)F)cc3)cs2)c1=O`: the Potency entry is “inactive”. On the same count and under the same terms, in the case of `CCCn1ncc(CN2CCCC(C(=O)c3cccc(OC(C)C)c3)C2)c1C` (stereo not drawn) it was “inactive”; in that of `Cc1ccc(N2CCN(CCC3NC(=O)c4ccccc43)CC2)cc1C` (stereo not drawn), “inactive”; in that of `COc1ccc(S(=O)(=O)Nc2c(C)cc(C)cc2C)cc1`, “inactive”. Still for that read-out and setting: in the case of `O=C(NS(=O)(=O)c1ccc(Br)s1)c1ccc(Cl)cc1Cl` it was “inactive”; in that of `CC1(C)CC[C@]2(C(=O)O)CC[C@]3(C)C(=CCC4[C@@]5(C)C[C@@H](O)[C@H](O)[C@@](C)(CO)C5CC[C@]43C)[C@@H]2[C@@H]1O` (stereo partly drawn), “inactive”. Same read-out and setting: for `CC1(C)CCC(C)(C)c2cc(C#Cc3ccc(C(=O)O)cc3)ccc21` the value was “inactive”; for `Cc1nc2c(C(F)(F)F)cccc2nc1-c1ccc(-c2cccc(S(C)(=O)=O)c2)cc1`, “inactive”; for `CC1=C(C(=O)OC2CCCCC2)C(c2ccc([N+](=O)[O-])cc2)C2=C(CC(C)(C)CC2=O)N1` (stereo not drawn), “inactive”.

For `C[C@@H]1O[C@@H](O[C@H]2[C@H](OC(=O)[C@]34CCC(C)(C)C[C@H]3C3=CCC5[C@@]6(C)C[C@H](O)[C@H](O[C@@H]7O[C@H](C(=O)O)[C@@H](O)[C@H](O)[C@H]7O)[C@@](C)(CO)C6[C@H](O)C[C@@]5(C)[C@]3(C)C[C@H]4O)O[C@@H](CO)[C@@H]2O)[C@H](O)[C@H](O)[C@H]1O[C@@H]1OC[C@@H](O)[C@H](O[C@H]2OC[C@](O)(CO)[C@H]2O)[C@H]1O` (stereo partly drawn), the activity change, negative = cytotoxicity was -15.4% [at 6.55 µM].
